SKBR3 24h inh: SK-BR-3 proliferation inhibitors. SK-BR-3 viability, CellTiter-Glo ATP luminescence, 24 h; hits give low values. 41,000 compounds, 0.47% hits. viability, % at 10 µM. AID 847;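 active = viability at or below the median of all test compounds minus 3 SD, in both replicates if run twice, cut at about 45% in these data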
FXIIa inh mix: inhibitors of human coagulation factor XIIa, pooled mixtures | P00748 | purified FXIIa, fluorogenic substrate | inhibition, % at 5 µM | 62,000 compounds, 0.2% hits | AID 684
Cathepsin G inh: blocks human cathepsin G enzyme activity | 62,000 compounds, 0.2% hits | purified enzyme, AMC-tetrapeptide fluorescence, pooled mixtures | inhibition, % at 5 µM (by protocol) | P08311;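 active = inhibition above 20% in each of the two mixture wells holding the compound; inactive = inhibition of 20% or less in either well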
HER2 expr 66K: lowers expression of human Her2 kinase | P04626 | SKBR-3 HER2 protein level, AlphaScreen, 18-24 h; hits give low values | HER2 level % of control, % at 10 µM | 65,000 compounds, 0.69% hits | AID 645;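 active = HER2 level under 5% of the carrier-only control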;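 note: lower value means stronger loss of Her2 protein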
FXIa mix inh: inhibitors of human coagulation factor XIa, pooled mixtures. P03951. purified FXIa, fluorogenic substrate. inhibition, % at 5 µM. 62,000 compounds, 0.19% hits. AID 680;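 note: each value is inhibition by a whole ten-compound pool holding the compound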
C1s inh: blocks human complement C1s protease activity. P09871. purified C1s, fluorogenic AMC substrate, pooled mixtures. mean inhibition % of two 10-compound mixtures (hits give high values), % at 5 µM (by protocol). 62,000 compounds, 0.16% hits. AID 538;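 active = inhibition above 20% in each of the two 10-compound mixture wells holding the compound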
Target sequence (P09871 16-437 limits assumed): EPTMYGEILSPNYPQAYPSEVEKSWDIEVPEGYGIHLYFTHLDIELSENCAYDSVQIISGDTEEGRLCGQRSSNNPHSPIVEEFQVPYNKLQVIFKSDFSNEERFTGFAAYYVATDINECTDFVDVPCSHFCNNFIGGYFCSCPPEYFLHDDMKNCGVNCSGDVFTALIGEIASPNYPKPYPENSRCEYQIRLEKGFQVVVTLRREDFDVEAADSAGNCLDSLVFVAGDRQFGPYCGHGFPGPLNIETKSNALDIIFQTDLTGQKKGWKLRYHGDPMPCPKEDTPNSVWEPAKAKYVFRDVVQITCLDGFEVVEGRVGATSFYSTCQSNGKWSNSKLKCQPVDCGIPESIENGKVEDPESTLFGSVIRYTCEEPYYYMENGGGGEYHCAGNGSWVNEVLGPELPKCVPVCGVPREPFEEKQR
Target sequence (P09871 438-688 limits assumed): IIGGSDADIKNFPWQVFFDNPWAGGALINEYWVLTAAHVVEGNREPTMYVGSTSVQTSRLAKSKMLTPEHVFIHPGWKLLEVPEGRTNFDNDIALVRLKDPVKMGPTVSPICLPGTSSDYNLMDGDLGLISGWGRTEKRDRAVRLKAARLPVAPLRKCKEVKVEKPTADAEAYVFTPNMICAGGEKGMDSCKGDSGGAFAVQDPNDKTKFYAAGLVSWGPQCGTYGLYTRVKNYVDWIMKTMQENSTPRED
Each line names hits and unclear results; the compound was inactive in the other large screens. Hits are enriched below; roughly 1.5% of the tested compounds scored in any of these assays. Cut-off read from the data, not from the text of the source, unless noted: active = inhibition above about 20% (passing the limit was not always enough); inactive = the rest.

CCOc1cc(C)nc(N2CCCC(C(=O)NCc3ccccc3F)C2)n1 (centres undefined)	none
Cc1cc(C)n(-c2c(F)c(F)c(CN3CCOCC3)c(F)c2F)n1	HER2 expr 66K -21
CC1CCCCN1CCNC(=O)C1CCN(S(=O)(=O)N2CCCCC2)CC1 (centres undefined)	FXIIa inh mix 21 (no result: SKBR3 24h inh)
CCc1nnc(NC(=O)c2ccc(S(=O)(=O)N(CCOC)CCOC)cc2)o1	SKBR3 24h inh 35
COC(=O)c1ccccc1NC(=O)CSc1nnc(-c2cccc(NC(C)=O)c2)n1C	none (no result: SKBR3 24h inh)
COc1ccccc1CNC(=O)c1cnc2ccccn2c1=O	FXIa mix inh 21 (no result: SKBR3 24h inh)
CCN(CC)C(=O)CSC1=C(C#N)C(c2cccs2)C=C(C)N1 (centres undefined)	none (no result: FXIIa inh mix, Cathepsin G inh, FXIa mix inh, C1s inh)
CCC(C)[C@@H](NC(=O)OC(C)(C)C)c1nnc(S(=O)(=O)Cc2cccc(C)c2)o1 (some centres undefined)	SKBR3 24h inh 21, HER2 expr 66K -17, FXIa mix inh 21
Cc1cc2nnc(SC(C)C#N)n2c2ccccc12 (centres undefined)	HER2 expr 66K -28 (no result: SKBR3 24h inh)
Cc1ccc(CNC(=O)Cn2c(=O)oc3ccccc32)o1	SKBR3 24h inh 38
Cc1cc(NC(=O)CCS(=O)(=O)c2nc(-c3ccccc3)cc(C(F)(F)F)n2)no1	SKBR3 24h inh 39 (no result: HER2 expr 66K)
CCCC(=O)Nc1nc2ccc(OC)cc2s1	none (no result: SKBR3 24h inh)
O=C(NCc1cccs1)c1cc(-c2cccs2)on1	Cathepsin G inh 34
OCCCc1nc2n(n1)C(c1cccs1)C=C(c1ccccc1)N2 (centres undefined)	none (no result: SKBR3 24h inh)
Nc1ccc(CN2CCN(c3ccc4ccccc4n3)CC2)cc1	none (no result: SKBR3 24h inh)
CC1CCN(Cc2ccc(NC(=O)CC3Oc4ccccc4NC3=O)cc2)CC1 (centres undefined)	none (no result: SKBR3 24h inh)
CCCCCn1c(CN2CCCCC2CC)nc2c1c(=O)n(C)c(=O)n2C (centres undefined)	HER2 expr 66K -17 (no result: SKBR3 24h inh)
CC(C)n1c(SCc2ccc(Cl)cc2)nc2c1c(=O)[nH]c(=O)n2C	HER2 expr 66K -55
CCOC(=O)c1c(C)noc1CP(=O)(c1ccccc1)c1ccccc1	none (no result: SKBR3 24h inh)
Cc1cc(-c2ccccc2C(=O)NCc2ccccc2)on1	FXIa mix inh 27
N#Cc1c(N)sc(=S)c2c1CCN(Cc1ccccc1)C2	HER2 expr 66K 0.0 (no result: SKBR3 24h inh)
COc1cc(C)nc(N2CCCC(C(=O)Nc3cccc(Cl)c3C)C2)n1 (centres undefined)	FXIa mix inh 21
OCCCc1nc2n(n1)C(c1ccccc1)C=C(c1ccc(F)cc1)N2 (centres undefined)	HER2 expr 66K -30 (no result: FXIIa inh mix, Cathepsin G inh, FXIa mix inh, C1s inh)
Cc1ccc(C(CC(=O)c2ccco2)SCCO)cc1 (centres undefined)	HER2 expr 66K -1.4
O=C(CCCn1c(=S)[nH]c2cc3c(cc2c1=O)OCO3)N1CCN(c2ccccc2)CC1	none (no result: SKBR3 24h inh)
Cc1sc(NC(=O)c2ccco2)c(CN2CCN(c3ccccn3)CC2)c1C	FXIa mix inh 46
CCOC(=O)N1CCC(c2nc3ccccc3[nH]2)CC1	none
CC1(C)CC(=O)C=C(NC2CCS(=O)(=O)C2)C1 (centres undefined)	none
Cc1ccc(-c2cc(C(=O)NCc3ccccn3)no2)cc1	C1s inh 65
Cc1cc(C)nc(N2CCC(C(=O)NCc3cccc(C(F)(F)F)c3)CC2)n1	SKBR3 24h inh 40
CCC(C)Nc1nc(OC)nc(N(C)C#N)n1 (centres undefined)	none (no result: FXIIa inh mix, Cathepsin G inh, FXIa mix inh, C1s inh)
CN(CC(=O)Nc1nc2ccccc2s1)S(=O)(=O)c1ccccc1	none
CCOCCCN(C(=O)Nc1ccc(CC)cc1)C1CCN(C(C)=O)CC1	none (no result: SKBR3 24h inh)
COc1ccc(OCCSc2nnc(-c3ccoc3C)n2C)cc1	none (no result: SKBR3 24h inh)
CC(Oc1ccc(NC(=O)c2ccco2)cc1)C(=O)N1c2ccccc2CC1C (centres undefined)	none (no result: SKBR3 24h inh)
CCOC(=O)C(C(=O)OCC)c1cc(Br)c2noc3c2c1C(=O)c1ccccc1-3	SKBR3 24h inh 26, HER2 expr 66K -5.2
COc1cc(OC)cc(C(=O)Nc2ncc3c(n2)CC(C)CC3=O)c1 (centres undefined)	C1s inh 22
CN(C)c1ccc(C(c2nnnn2CCOC(=O)Nc2ccc(Cl)cc2)N2CCOCC2)cc1 (centres undefined)	none
CCN1CCc2c(sc(N)c2C#N)C1	none
CC(C)(C)OC(=O)N[C@@H](Cc1ccccc1)c1nnc(S(=O)(=O)Cc2ccccc2)o1	Cathepsin G inh 83
CC(C)(C)OC(=O)N[C@@H](Cc1ccccc1)c1nnc(SCC(=O)O)o1	none
Cc1cc(-c2ccccc2C(=O)O)on1	none
O=S(=O)(Nc1nccs1)c1ccc(NS(=O)(=O)c2cccs2)cc1	none
CCOc1ccccc1-n1c(SCC(=O)Nc2ccc(CC)cc2)nc2n[nH]c(C)c2c1=N	SKBR3 24h inh 30 (no result: FXIIa inh mix, Cathepsin G inh, FXIa mix inh, C1s inh)
OCCN1CCN(CCCN2c3ccccc3Sc3ccc(C(F)(F)F)cc32)CC1	SKBR3 24h inh 16, HER2 expr 66K -9.1
CC1CCN(CCCNC(=O)C2CCN(S(=O)(=O)N3CCCCC3)CC2)CC1	none (no result: SKBR3 24h inh)
O=C(O)c1ccccc1C1=Nc2ccc(O)cc2Oc2cc(O)ccc21	HER2 expr 66K -53
CCOC(=O)c1c(-c2cccs2)csc1NC(=O)c1ccco1	HER2 expr 66K -28
CN(C)CCCN1c2ccccc2Sc2ccc(C(F)(F)F)cc21	none
Cc1cccc(-c2nnc3n2N=C(c2ccccc2Br)CS3)c1	none
Cc1cccc(N2CCN(C(=O)CCn3c(=S)[nH]c4cc5c(cc4c3=O)OCO5)CC2C)c1 (centres undefined)	FXIIa inh mix 45 (no result: SKBR3 24h inh)
COC(=O)CC1=C(C(=O)OC)C(c2ccc3c(c2Cl)OCO3)C(C#N)=C(N)O1 (centres undefined)	HER2 expr 66K -22
COc1ccccc1CNC(=O)c1cnc2sccn2c1=O	none (no result: SKBR3 24h inh)
COc1ccc(C(=O)/C=C\N2CCOCC2)cc1	none (no result: SKBR3 24h inh)
COCCCNC(CC(=O)Nc1ccccc1C(=O)OC)C(=O)O (centres undefined)	C1s inh 22
COc1cc(NS(=O)(=O)c2ccc(Br)cc2)c(OC)cc1NC(=O)c1ccco1	none
CN(C)c1nc2ccc(OCCN3CCCCC3)cc2s1	none
Cc1cc(-n2c(C)cc(C(=O)CSc3nnnn3-c3ccc(Cl)cc3)c2C)no1	HER2 expr 66K -7.5 (no result: SKBR3 24h inh)
CS(=O)(=O)c1nc(-c2ccccc2)cc(C(F)(F)F)n1	SKBR3 24h inh 28, HER2 expr 66K -24
COc1ccc(-c2cc(C(F)(F)F)nc(SCC(=O)Nc3cc(C)on3)n2)cc1	none
Cc1cc(C)nc(N2CCCC(C(=O)NCCc3ccccc3F)C2)n1 (centres undefined)	SKBR3 24h inh 43
Cn1cnc2c1c(=O)n(CC(O)CO)c(=O)n2C (centres undefined)	none
CCn1c(C)cc(=S)c2ccccc21	HER2 expr 66K -19
CCCC(=O)Nc1nc2ccc(S(N)(=O)=O)cc2s1	FXIIa inh mix 22 (no result: SKBR3 24h inh)
O=S(=O)(Nc1cccnc1)c1cccs1	FXIa mix inh 45 (no result: SKBR3 24h inh)
